Consider 24 molecules from PubChem BioAssay AID1851 (National Center for Advancing Translational Sciences (NCATS), 2009).

Among all 16,000 compounds or so, about 4,000 (25%) were called active. Another 26% or so got no clear call; they are omitted. These entries were drawn from the full list. Unmarked numbers belong to inactive results. Calls come from the whole dose curve; as a rule, active = well fitted curve in the direction sought with a large enough effect; inconclusive = small, poorly fitted or top-dose-only effect, or effect the other way; inactive = no such curve, though single readings can be large or run the other way.
% is set by controls: 0 for no effect and ±100 for the full control effect.

The target of this assay is Cytochrome P450 2C9 (Homo sapiens) (UniProt P11712). Nature of the assay: Cytochrome panel assay with activity outcomes. To be noted: recombinant CYP, pro-luciferin dealkylation, luminescence, p450-cyp2c9; series mostly up to 57.1 µM; activity, negative = inhibition: at the top concentration.
Cytochrome P450 2C9 (Homo sapiens), sequence (P11712 whole entry, looked up): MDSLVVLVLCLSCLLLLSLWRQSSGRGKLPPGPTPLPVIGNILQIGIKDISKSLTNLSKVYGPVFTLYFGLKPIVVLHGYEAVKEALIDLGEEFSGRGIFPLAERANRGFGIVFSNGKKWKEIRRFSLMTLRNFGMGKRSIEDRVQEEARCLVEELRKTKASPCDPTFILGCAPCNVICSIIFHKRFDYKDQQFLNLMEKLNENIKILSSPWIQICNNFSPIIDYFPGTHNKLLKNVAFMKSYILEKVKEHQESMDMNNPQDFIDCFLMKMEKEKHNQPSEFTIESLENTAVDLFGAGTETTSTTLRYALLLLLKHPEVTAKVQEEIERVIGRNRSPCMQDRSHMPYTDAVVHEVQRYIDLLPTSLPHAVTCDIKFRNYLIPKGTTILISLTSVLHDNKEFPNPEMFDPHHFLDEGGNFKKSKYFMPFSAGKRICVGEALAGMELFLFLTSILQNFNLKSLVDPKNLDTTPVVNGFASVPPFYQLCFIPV
Regarding `O=C(COc1cccc(NC(=O)c2cccc([N+](=O)[O-])c2)c1)c1ccc(Br)cc1`, the concentration at half-maximal activity (AC50) (commonly the concentration at which the activity in the assay is half-maximal) is 0.891 µM (active).

Consider `O=C(O)CN1CCN(Cc2ccccc2Cl)C1=O`, for which the “activity, negative = inhibition” value is -29.3%.

In the case of `Cc1nnc(NS(=O)(=O)c2ccc(N)cc2)s1`, the activity, negative = inhibition is -21.3% [at 25.6 µM].

For the molecule `FC(F)(F)c1ccccc1-c1nc(NCc2cccs2)c2ccccc2n1`, the activity, negative = inhibition was -25.9% [at 2.29 µM].

Take `C/C(CCN1CCc2nc(-c3ccccc3)c(-c3ccccc3)cc2C1)=N\OC[C@@H](C)[C@H](OCc1ccccc1)C(C)C`: the activity, negative = inhibition is -9.58% [at 11.4 µM].

For `O=C(Nc1cccc(F)c1)N1CC[C@@]2(CCCNC2)C1`, the “activity, negative = inhibition” value is 2.75%.

In the case of `CC(NC(=O)C1(C)CC1(Br)Br)C(C)(C)C` (centres undefined), the AC50 is 31.6 µM (active).

As to `Cc1ccccc1Cn1c(Cc2ccccc2)nc2ccccc21`, the AC50 is 5.01 µM (active).

As for `COc1ccc(Nc2ncc3c(n2)CC(c2ccc(C)cc2)CC3=O)cc1` (centres undefined), the AC50 is 5.01 µM (active).

Regarding `COC(=O)N1CCC2(CC1)CCN(c1ccccn1)CC2`, the “activity, negative = inhibition” value was -3.68%.

For the molecule `COc1ccc(CN(CCC#N)C(=S)NC(=O)c2ccccc2)cc1`, the AC50 is 0.631 µM (active).

Take `CCOC(=O)C(=Cc1ccc(-c2ccsc2C(=O)OC)o1)C(=O)OCC`: the AC50 is 1.26 µM (active).

For the molecule `O=c1[nH]c2ccccc2c2ccccc12`, the “activity, negative = inhibition” value was -16.3%.

In the case of `COC(=O)CNC(=O)CCCCC(=O)NCC(=O)OC`, the “activity, negative = inhibition” value is 5.38%.

`Clc1ccc2c(NCCNc3ccnc4cc(Cl)ccc34)ccnc2c1`: the activity, negative = inhibition is -3.79% [at 11.4 µM].

Regarding `Cc1noc(C)c1C(=O)N1CCC2(CCN(Cc3ccncc3)CC2)CC1`, the “activity, negative = inhibition” value is -13.8%.

For the molecule `COc1ccc(-n2c(=O)[nH]cc(C(=O)Nc3ccc4c(c3)OCCO4)c2=O)cc1`, the AC50 was 7.08 µM (active).

Take `O=C1[C@H]2[C@H]3[C@H](O)[C@H](O)C/C(=N/OCc4ccccc4)[C@@H]3CC[C@@H]2C(=O)N1C[C@@H]1CCCO1`: the activity, negative = inhibition is 7.38% [at 11.4 µM].

In the case of `COc1cccc(-c2nccc(NCc3cccnc3)n2)c1`, the activity, negative = inhibition was 0.577% [at 2.29 µM].

On to `COc1ccc(CNC(C)(C)C)cc1Cl`, for which the “activity, negative = inhibition” value was 0.0327%.

Consider `Cn1ccnc1SCC(=O)Nc1sccc1C#N`, for which the AC50 was 8.91 µM (active).

As to `COC(=O)C/C=C\[C@H](C)[C@@H](OC)c1ccccc1Br`, the activity, negative = inhibition is -6.68% [at 11.4 µM].

For `CN1CCC2(CC1)C1CN(C)CC=C1C(C#N)=C(N)C2(C#N)C#N` (centres undefined), the “activity, negative = inhibition” value was -21.5%.

For `Cc1ccc(SCN2CCCCC2)cc1` (tested in a mixture with another compound), the activity, negative = inhibition was -29.3% [at 11.4 µM].
